Records with an inconclusive call do not appear. Activity calls are given as the source filed them. Unless noted, the call rests on the fitted dose curve; in most records, active means well fitted curve in the direction sought with a large enough effect; inconclusive means small, poorly fitted or top-dose-only effect, or another doubt; inactive means no such curve, though single readings can be large; an effect the other way counts as inactive or inconclusive.
Key:
[1] = Counterscreen for APE1 Inhibitors: Fluorescent Dye Displacement Validation Assay (AID 1707);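 further: plate controls were ThO with dsDNA and no compound for no effect and ThO without dsDNA for full effect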
How it was run: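 Thiazole Orange (250 nM) bound to 50 nM TAMRA-labelled dsDNA with tetrahydrofuran abasic site; displacement by DNA-binding compounds lowers fluorescence. Buffer 50 mM Tris-HCl pH 7.5, 50 mM NaCl, 2 mM MgCl2, 0.01% Tween-20; endpoint read at 480/540 nm.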

[2] = qHTS for differential inhibitors of proliferation of Plasmodium falciparum line 7G8 (AID 1815);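 further: parasite growth measured after three days of incubation; plate controls were vehicle wells for no effect and reference inhibitor wells for full effect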
[3] = qHTS for differential inhibitors of proliferation of Plasmodium falciparum line GB4 (AID 1816); details: Potency: Plasmodium falciparum GB4 proliferation inhibition;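 further: parasite growth measured after 72 h incubation; 0% = vehicle DMSO and -100% = reference inhibitor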
[4] = qHTS for differential inhibitors of proliferation of Plasmodium falciparum line 3D7 (AID 1876);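 further: parasite growth measured after three days of culture; 0% = vehicle wells and -100% = reference inhibitor wells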
[5] = qHTS for differential inhibitors of proliferation of Plasmodium falciparum line D10 (AID 1877);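 further: parasites grown with compound for 72 h before DNA staining; plate controls were vehicle wells for no effect and reference inhibitor wells for full effect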
[6] = qHTS for differential inhibitors of proliferation of Plasmodium falciparum line Dd2 (AID 1882); details: Potency: Plasmodium falciparum Dd2 proliferation inhibition;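 further: series mostly up to about 29 µM; plate controls were DMSO vehicle for no effect and 0.29 µM artemisinin for full effect; nearly all actives have a fitted effect of over 65% in size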
How it was run: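 Dd2-infected erythrocytes (0.3% parasitemia, 2.5% hematocrit final) incubated with compound 72 h at 37 C, 5% CO2; lysed with saponin/Triton buffer containing SYBR Green I, incubated overnight in the dark, then read by fluorescence (485/535 nm). Normalized to 0.29 uM artemisinin and DMSO.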

[7] = qHTS for differential inhibitors of proliferation of Plasmodium falciparum line W2 (AID 1883); details: Potency: Plasmodium falciparum W2 proliferation inhibition;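 further: parasites grown with compound for 72 h before lysis and staining; 0% = vehicle wells and -100% = control inhibitor wells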
[8] = qHTS for differential inhibitors of proliferation of Plasmodium falciparum line HB3 (AID 1886); details: Potency: Plasmodium falciparum HB3 proliferation inhibition;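 further: parasites grown with compound for 72 h before SYBR Green readout; plate controls were vehicle for no effect and reference inhibitor for full effect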
[9] = target: ATP-dependent DNA helicase Q1 (Homo sapiens) (UniProt P46063); test: qHTS Validation Assay for Inhibitors of RecQ-Like Dna Helicase 1 (RECQ1) (AID 2353);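 further: plate controls were DMSO vehicle for no effect and enzyme-free control for full effect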
How it was run: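 50 nM RECQ1T1 preincubated 15 min with compound in Tris pH 8.0 buffer with MgCl2, DTT, Tween-20 and 2.5 ug/ml poly(dI-dC); started with 200 nM TAMRA/BHQ-2 forked duplex and 2 mM ATP. Unwinding read as fluorescence (525/598 nm), two reads 2 h apart.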

[10] = target: RecQ-like DNA helicase BLM (Homo sapiens) (UniProt P54132); test: qHTS Validation Assay for Inhibitors of Bloom's syndrome helicase (BLM) (AID 2364);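 further: plate controls were DMSO vehicle for no effect and enzyme-free control for full effect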
How it was run: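 50 nM BLM preincubated 15 min at room temperature with compound in pH 8.0 Tris buffer containing 2.5 ug/ml poly(dI-dC); started with 200 nM TAMRA/BHQ-2 forked duplex and 2 mM ATP (final). Unwinding read as TAMRA fluorescence increase, two reads 2 h apart.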

[11] = Validation screen for inhibitors of Lassa infection (AID 463096; calls by dose curve; further: on the % scale 0 is the no-effect control and ±100 the full control effect)
[12] = Validation screen for small molecules that induce DNA re-replication in MCF 10A normal breast cells (AID 463097); further: 0% is about no effect; nearly all actives have a fitted effect of over 60% in size
How it was run: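 Following 48 hr compound incubation (37 C, 5% CO2), MCF 10A cells receive Hoechst for 40 min at 37 C. Nuclei are then scanned (excitation 405 nm, emission 500-530 nm) for total fluorescence intensity.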

[13] = Quantitative high throughput screen for delayed death inhibitors of the malarial parasite plastid, 96 hour incubation (AID 488745);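 further: luciferase-expressing P. falciparum in erythrocytes at 2% hematocrit and 0.1% parasitemia; series mostly up to about 29 µM; on the % scale 0 is the no-effect control and ±100 the full control effect; nearly all actives have a fitted effect of over 70% in size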
How it was run: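 Infected erythrocytes were added to compound in Albumax-supplemented RPMI 1640 at 0.1% parasitemia and 2% hematocrit (final), incubated 96 h at 37 C under 5% CO2, then luciferase reagent was added and luminescence measured.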

[14] = Quantitative high throughput screen for delayed death inhibitors of the malarial parasite plastid, 48 hour incubation (AID 488752); further: on the % scale 0 is the no-effect control and ±100 the full control effect; nearly all actives have a fitted effect of over 65% in size
How it was run: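 Readout is firefly luciferase luminescence from a reporter integrated into the parasite genome, with lower signal taken as inhibited growth. Infected red cells (0.1% parasitemia, 2% hematocrit final) are cultured with compound for one 48 h cycle at 37 C.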

[15] = target: M-phase phosphoprotein 8 (Homo sapiens) (UniProt Q99549); test: qHTS Validation Assay for Inhibitors for MPP8 Chromodomain Interactions with Methylated Histone Tails (AID 488949);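 further: 50 nM MPP8 with 50 nM peptide preformed then compounds added for 30 min; AlphaScreen signal from MPP8 chromodomain bound to biotinylated H3K9me3 peptide; top concentration of the series differs between compounds; on the % scale 0 is the no-effect control and ±100 the full control effect; nearly all actives have a fitted effect of over 55% in size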
How it was run: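 Chemiluminescent proximity assay: histidine-tag capture via nickel acceptor beads, biotin peptide via streptavidin donor beads. Protein and peptide each at 50 nM, pH 7.4, with 30 min incubations at room temperature for complex formation, compound exposure and bead binding.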

[16] = target: Thyrotropin receptor (Homo sapiens) (UniProt P16473); test: qHTS Assay for Antagonists of the Thyroid Stimulating Hormone Receptor (AID 488980); further: series mostly up to about 58 µM; 0% is about no effect
How it was run: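 Inhibition of TSH-stimulated cAMP accumulation was quantified by homogeneous time-resolved FRET in TSHR-transfected HEK293 cells. Agonist: TSH, 4 nM final (EC80).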

[17] = target: Thyrotropin-releasing hormone receptor (Homo sapiens) (UniProt P34981); test: qHTS for Small Molecule Agonists and Allosteric Enhancers of Human TRH Receptor: Validation Screen for Agonists (AID 493127;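 active means calcium activation more than 3 SD above the typical response in the agonist read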;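 further: intracellular calcium rise by fluo-8 fluorescence before TRH EC20 addition; 0% is about no effect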); details: TRH receptor agonist cell assay; at 2 µM; hits give high values
How it was run: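 Cells 2000/well, 10% FCS, 18 h 33.5C/5% CO2 → fluo-8 Ca dye, RT 30 min–1.5 h → FDSS baseline 10 × 1 s → compound added → 230 cycles (1 s/cycle) agonist mode. TRH controls.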

[18] = target: Galactokinase (Homo sapiens) (UniProt P51570); test: qHTS Validation Assay for Inhibitors of Human Galactokinase (GALK) (AID 493189); further: 0% is about no effect
How it was run: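 Enzyme activity is inferred from ATP consumption: human GALK phosphorylates galactose (100 uM) using 35 uM ATP for 1 h at room temperature, and luciferase-based Kinase-Glo Plus reports unconsumed ATP.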

[19] = Validation screen for small molecules that induce DNA re-replication in SW480 colon adenocarcinoma cells (AID 504364); further: 0% is about no effect
How it was run: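 250 cells/well; compound pinned in; 48 hr, 37 C, 5% CO2; Hoechst added, 40 min; nuclear fluorescence imaged, 405 ex / 500-530 em; re-replication scored as increase in high-intensity nuclei.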

[20] = target: DNA dC->dU-editing enzyme APOBEC-3G (Homo sapiens) (UniProt Q9HC16); test: qHTS for inhibitors of Vif-A3G interactions: Validation (AID 588379); further: 0% is about no effect
How it was run: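 HeLa cells stably expressing Vif and A3G-eYFP, 700 cells/well, incubated overnight at 37 deg C, then exposed to compound overnight at 37 deg C. Inhibition of Vif-mediated degradation read as increased yellow fluorescence (Ex 488/Em 500-530) by laser-scanning cytometry.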

[21] = target: Voltage-gated inwardly rectifying potassium channel KCNH2 (Homo sapiens) (UniProt Q12809); test: qHTS Assay for Small Molecule Inhibitors of the Human hERG Channel Activity (AID 588834);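 further: top concentration of the series differs between compounds; on the % scale 0 is the no-effect control and ±100 the full control effect; lower thallium flux fluorescence means stronger hERG block; nearly all actives have a fitted effect of over 50% in size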
How it was run: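 Blockade is seen as reduced FluxOR thallium-flux fluorescence in U2OS cells expressing hERG from a BacMam construct, in Opti-MEM with 2% FCS. Concentration-response data fitted to the Hill equation for AC50.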

[22] = system: Zika virus NS2B-NS3 protease; test: Primary screen GU AMC qHTS for Zika virus inhibitors (AID 1347154);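 further: 0% = no-inhibitor control and -100% = no-enzyme control; nearly all actives have a fitted effect of over 70% in size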
How it was run: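 Unlinked Zika NS2B hydrophilic domain–NS3 protease complex at 25 nM in 10 mM Tris-HCl pH 8.0, 0.01% Tween 20, with an AMC peptide substrate. Fluorescence change (340/450 nm) over 15 min at room temperature, normalized to controls, fitted to 4-parameter Hill.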

[23] = Primary qHTS for small molecule stabilizers of the endoplasmic reticulum resident proteome: Secreted ER Calcium Modulated Protein (SERCaMP) assay (AID 1508630); further: on the % scale 0 is the no-effect control and ±100 the full control effect
How it was run: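 GLuc-SERCaMP-expressing SH-SY5Y cells, pretreated 16 h with compound, are challenged with thapsigargin to empty ER calcium stores; after 4 h, coelenterazine is added directly to the medium and luminescence is imaged.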

Chain of DNA dC->dU-editing enzyme APOBEC-3G (Homo sapiens) (Q9HC16 whole entry, looked up): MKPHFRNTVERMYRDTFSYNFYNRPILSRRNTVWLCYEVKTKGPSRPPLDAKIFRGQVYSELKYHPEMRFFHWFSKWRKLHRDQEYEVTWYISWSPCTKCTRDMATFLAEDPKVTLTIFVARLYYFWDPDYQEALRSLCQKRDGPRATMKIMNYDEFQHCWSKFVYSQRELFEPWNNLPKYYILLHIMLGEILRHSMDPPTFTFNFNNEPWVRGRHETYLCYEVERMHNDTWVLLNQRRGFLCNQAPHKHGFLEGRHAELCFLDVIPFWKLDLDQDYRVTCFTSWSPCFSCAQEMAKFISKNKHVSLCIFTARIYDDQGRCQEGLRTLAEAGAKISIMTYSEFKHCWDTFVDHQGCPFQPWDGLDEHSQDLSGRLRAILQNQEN
Chain of Voltage-gated inwardly rectifying potassium channel KCNH2 (Homo sapiens) (Q12809 whole entry, looked up): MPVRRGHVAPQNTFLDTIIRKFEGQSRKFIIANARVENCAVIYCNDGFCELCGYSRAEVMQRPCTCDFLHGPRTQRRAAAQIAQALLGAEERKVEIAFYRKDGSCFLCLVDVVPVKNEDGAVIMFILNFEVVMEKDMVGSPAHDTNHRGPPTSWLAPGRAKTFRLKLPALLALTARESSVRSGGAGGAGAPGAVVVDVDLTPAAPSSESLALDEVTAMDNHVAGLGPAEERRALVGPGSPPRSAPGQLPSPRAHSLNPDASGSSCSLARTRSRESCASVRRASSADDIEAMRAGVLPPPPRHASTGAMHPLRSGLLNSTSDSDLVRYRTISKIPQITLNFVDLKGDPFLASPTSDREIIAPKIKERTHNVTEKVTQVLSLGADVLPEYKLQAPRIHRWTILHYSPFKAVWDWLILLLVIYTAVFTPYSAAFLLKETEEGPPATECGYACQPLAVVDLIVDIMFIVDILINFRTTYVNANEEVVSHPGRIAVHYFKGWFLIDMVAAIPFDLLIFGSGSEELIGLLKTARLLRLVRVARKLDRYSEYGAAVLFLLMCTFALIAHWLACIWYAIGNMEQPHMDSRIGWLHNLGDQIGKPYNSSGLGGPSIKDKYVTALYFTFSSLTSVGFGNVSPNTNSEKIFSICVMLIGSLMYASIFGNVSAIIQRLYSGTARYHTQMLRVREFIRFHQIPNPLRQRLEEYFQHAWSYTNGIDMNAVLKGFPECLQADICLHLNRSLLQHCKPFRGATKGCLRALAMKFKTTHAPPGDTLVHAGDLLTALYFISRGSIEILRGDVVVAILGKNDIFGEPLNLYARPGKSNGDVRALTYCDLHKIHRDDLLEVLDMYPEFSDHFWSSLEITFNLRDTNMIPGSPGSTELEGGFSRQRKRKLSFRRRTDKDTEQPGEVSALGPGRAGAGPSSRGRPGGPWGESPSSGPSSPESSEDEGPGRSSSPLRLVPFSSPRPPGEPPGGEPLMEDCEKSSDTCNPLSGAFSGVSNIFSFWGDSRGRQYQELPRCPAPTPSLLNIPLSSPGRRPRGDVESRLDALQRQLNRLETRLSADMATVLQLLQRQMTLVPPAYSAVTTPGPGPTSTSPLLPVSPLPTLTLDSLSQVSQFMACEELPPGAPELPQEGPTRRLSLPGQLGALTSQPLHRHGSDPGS
Chain of ATP-dependent DNA helicase Q1 (Homo sapiens) (P46063 whole entry, looked up): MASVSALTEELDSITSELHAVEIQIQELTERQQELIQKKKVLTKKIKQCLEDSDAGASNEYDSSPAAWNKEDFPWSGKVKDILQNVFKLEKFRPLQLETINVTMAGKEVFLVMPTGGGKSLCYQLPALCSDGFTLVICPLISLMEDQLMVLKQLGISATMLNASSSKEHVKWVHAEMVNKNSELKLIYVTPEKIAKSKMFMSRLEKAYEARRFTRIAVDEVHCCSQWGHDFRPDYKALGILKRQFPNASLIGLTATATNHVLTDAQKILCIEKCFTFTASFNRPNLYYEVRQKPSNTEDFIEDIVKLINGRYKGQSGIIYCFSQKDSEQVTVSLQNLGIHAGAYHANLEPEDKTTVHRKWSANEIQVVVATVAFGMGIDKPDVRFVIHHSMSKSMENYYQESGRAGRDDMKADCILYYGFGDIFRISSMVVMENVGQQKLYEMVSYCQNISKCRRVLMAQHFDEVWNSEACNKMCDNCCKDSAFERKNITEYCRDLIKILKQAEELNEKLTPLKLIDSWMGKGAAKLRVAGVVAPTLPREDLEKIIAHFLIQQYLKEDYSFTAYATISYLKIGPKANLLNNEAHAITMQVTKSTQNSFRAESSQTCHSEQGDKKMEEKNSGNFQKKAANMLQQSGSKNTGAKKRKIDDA
Chain of RecQ-like DNA helicase BLM (Homo sapiens) (P54132 whole entry, looked up): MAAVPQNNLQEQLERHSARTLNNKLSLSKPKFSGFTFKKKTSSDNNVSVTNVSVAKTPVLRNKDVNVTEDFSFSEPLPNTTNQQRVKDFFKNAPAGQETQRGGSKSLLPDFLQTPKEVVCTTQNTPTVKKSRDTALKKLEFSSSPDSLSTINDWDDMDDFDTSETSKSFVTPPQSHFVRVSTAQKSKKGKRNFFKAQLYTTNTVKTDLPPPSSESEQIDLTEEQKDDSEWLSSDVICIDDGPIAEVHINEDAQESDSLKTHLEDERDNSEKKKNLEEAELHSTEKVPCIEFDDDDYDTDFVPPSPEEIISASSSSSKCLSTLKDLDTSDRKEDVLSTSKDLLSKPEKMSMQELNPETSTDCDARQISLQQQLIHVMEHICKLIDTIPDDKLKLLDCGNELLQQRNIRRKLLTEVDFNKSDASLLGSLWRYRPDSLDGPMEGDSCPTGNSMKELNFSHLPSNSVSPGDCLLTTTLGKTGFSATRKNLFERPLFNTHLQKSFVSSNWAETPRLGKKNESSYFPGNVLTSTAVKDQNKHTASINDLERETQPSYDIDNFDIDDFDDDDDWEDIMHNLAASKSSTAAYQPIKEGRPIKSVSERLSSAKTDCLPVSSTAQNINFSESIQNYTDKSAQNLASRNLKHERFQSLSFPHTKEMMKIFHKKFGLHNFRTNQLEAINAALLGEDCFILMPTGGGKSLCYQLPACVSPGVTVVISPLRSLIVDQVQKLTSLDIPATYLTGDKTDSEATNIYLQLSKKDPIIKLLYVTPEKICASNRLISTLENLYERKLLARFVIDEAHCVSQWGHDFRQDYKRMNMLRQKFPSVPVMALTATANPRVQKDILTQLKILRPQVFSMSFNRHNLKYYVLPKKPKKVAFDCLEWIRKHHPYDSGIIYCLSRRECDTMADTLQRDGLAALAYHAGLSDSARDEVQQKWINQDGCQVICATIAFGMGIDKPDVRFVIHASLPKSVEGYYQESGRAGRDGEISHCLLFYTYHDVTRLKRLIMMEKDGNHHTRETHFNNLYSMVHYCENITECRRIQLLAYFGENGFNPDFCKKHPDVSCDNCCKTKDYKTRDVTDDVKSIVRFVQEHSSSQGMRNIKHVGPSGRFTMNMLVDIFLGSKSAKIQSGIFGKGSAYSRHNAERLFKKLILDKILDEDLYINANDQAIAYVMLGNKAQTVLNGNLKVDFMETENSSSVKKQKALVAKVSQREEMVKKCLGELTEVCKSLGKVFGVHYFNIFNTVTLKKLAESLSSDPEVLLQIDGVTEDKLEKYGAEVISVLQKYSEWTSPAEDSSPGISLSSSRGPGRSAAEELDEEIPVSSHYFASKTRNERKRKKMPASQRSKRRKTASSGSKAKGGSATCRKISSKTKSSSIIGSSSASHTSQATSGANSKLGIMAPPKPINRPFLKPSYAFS
Chain of Galactokinase (Homo sapiens) (P51570 whole entry, looked up): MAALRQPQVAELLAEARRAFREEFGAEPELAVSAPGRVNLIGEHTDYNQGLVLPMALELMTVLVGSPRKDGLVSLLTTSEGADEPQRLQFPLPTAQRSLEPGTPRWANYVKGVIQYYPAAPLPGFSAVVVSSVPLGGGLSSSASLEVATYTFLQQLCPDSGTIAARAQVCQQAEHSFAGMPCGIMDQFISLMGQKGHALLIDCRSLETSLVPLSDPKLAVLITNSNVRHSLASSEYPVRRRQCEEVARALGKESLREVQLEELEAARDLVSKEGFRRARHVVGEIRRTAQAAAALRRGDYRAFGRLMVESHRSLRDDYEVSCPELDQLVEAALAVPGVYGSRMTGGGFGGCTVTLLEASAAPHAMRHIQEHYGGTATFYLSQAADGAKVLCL
Chain of Thyrotropin-releasing hormone receptor (Homo sapiens) (P34981 whole entry, looked up): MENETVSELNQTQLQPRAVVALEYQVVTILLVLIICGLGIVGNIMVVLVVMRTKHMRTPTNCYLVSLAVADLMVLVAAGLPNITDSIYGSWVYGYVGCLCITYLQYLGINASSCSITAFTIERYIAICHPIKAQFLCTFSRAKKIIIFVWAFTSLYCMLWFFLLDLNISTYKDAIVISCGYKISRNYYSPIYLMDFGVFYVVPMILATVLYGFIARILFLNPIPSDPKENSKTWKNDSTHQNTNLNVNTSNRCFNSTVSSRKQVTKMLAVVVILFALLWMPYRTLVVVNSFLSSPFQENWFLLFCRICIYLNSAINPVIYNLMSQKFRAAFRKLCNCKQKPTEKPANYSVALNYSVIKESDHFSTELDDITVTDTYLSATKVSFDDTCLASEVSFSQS

N[C@H](CCCCCP(=O)(O)O)C(=O)O
inactive: Potency [1] | Potency [2] | Potency [3] | Potency [4] | Potency [5] | Potency [6] | Potency [7] | Potency [8] | Potency [9] | Potency [10] | Potency [11] | Potency [12] | Potency [13] | Potency [14] | Potency [15] | outcome [16] | activation [17] -0.125% | outcome [18] | Potency [19] | Potency [20] | Potency [21] | Potency [22] | Potency [23]
